Source: PubChem BioAssay
Results filed as inconclusive are left out. Calls of active or inactive are those of the source.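 Rule for the calls, unless noted: active = normalized viability below 100% at a tested concentration; inactive = the rest.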

Legend:
[1] = viability loss in pontine glioma line – cell-based, JHH-DIPG-1, MIPE4.0, CellTiter-Glo, qHTS, dose response (AID 1347062; cut-off not given, nearly all actives have AC50 up to about 27 µM;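 for AC50: cells exposed to compound for two days before readout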); settings: JHH-DIPG-1 viability, CellTiter-Glo ATP luminescence
[2] = viability loss in pontine glioma line – cell-based, SU-DIPG-IV, MIPE4.0, CellTiter-Glo, qHTS, dose response (AID 1347063; cut-off not given, nearly all actives have AC50 up to about 30 µM;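 note: compound exposure lasted 48 hours before the viability readout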); settings: CellTiter-Glo ATP luminescence
[3] = viability loss in pontine glioma line – cell-based, SU-DIPG-XXV, MIPE5.0, CellTiter-Glo, qHTS, dose response (AID 1347065; cut-off not given, nearly all actives have AC50 up to about 26 µM;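 note: cells exposed to compound for 48 hours before ATP readout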); settings: CellTiter-Glo ATP luminescence
[4] = viability loss in pontine glioma line – cell-based, SU-DIPG-XIII, MIPE5.0, CellTiter-Glo, qHTS, dose response (AID 1347064; cut-off not given, nearly all actives have AC50 up to about 23 µM;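 for AC50: cells exposed to compound for 48 hours before the viability read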); settings: CellTiter-Glo ATP luminescence
[5] = growth inhibition of DIPG cells – cell-based, MIPE4.0 library, CellTiter-Glo luminescence, qHTS (AID 1347066; cut-off not given, nearly all actives have AC50 up to about 30 µM;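 note: cells exposed to compound for 48 hours before readout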); settings: SU-DIPG-VI viability, CellTiter-Glo ATP luminescence
[6] = JHH-DIPG-1 glioma cell viability, MIPE5.0 library, CellTiter-Glo luminescence, qHTS (AID 1347067; cut-off not given, nearly all actives have AC50 up to about 26 µM;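 note: cells exposed to compound for 48 hours before readout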); settings: JHH-DIPG-1 glioma viability, CellTiter-Glo ATP luminescence
[7] = growth inhibition of DIPG cells – cell-based, MIPE5.0 library, qHTS (AID 1347068; cut-off not given, nearly all actives have IC50 up to about 30 µM;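 for IC50: cells exposed to compound for 48 hours before viability readout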); settings: SU-DIPG-XXV viability
[8] = viability loss with induced miR-34 in A549 – imaging, A549 dox-inducible miR-34, nuclei and caspase counts, primary screen (AID 1347080;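 active = compounds whose cell count with miR-34 switched on is under 0.7 times the count with it off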); settings: A549 miR-34 inducible, Hoechst nuclei count, 48 h
[9] = MELAS cybrid and Rieske KO viability enhancers – cell-based, MELAS cybrids, Rieske KO mouse fibroblasts, CellTiter-Glo, primary screen (AID 1508586;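 active = mean z-score across replicates of 1.96 or higher in either the MELAS or the Rieske mutant cell line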;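 note: z relative to plate mean and SD of compound and empty wells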); settings: low glucose
[10] = compounds altering HSF1 focus formation in cells – imaging, Selleck Cancer Library (AID 1347162; in the data active = plate-normalised HSF1 focus index below about 0.46); settings: human cells, HSF1 nuclear foci imaging, at 10 µM; SSMD: measured here: HSF1 foci SSMD mean; cell count: measured here: cell number; plate-normalised HSF1 focus index: stronger effect = lower value
[11] = drug combination growth inhibition, ovarian cancer – cell-based, oncology-focused library, rucaparib conditional, profiling panel (AID 1508598); settings: patient-derived ovarian cancer cells, CellTiter-Glo viability, 144 h, stronger effect = lower value
[12] = stronger effect = lower value, cell number ratio, induced over uninduced
[13] = measured here: relative caspase fold change +Dox/-Dox
[14] = measured here: total cells with miR-34 induction, stronger effect = lower value
[15] = measured here: total cells without miR-34 induction
[16] = MELAS cybrid survival, CellTiter-Glo 48 h, stronger effect = higher value
[17] = Rieske KO mouse fibroblast survival, CellTiter-Glo 72 h
[18] = at 0.000305 µM, OCI-C5x cells, with rucaparib 10 µM, 100% = cells with rucaparib alone
[19] = at 0.000305 µM, OCI-C5x cells, without rucaparib
[20] = at 0.000305 µM, OCI-P5x cells, with rucaparib 20 µM, 100% = cells with rucaparib alone
[21] = at 0.000305 µM, OCI-P5x cells, without rucaparib
[22] = at 0.00122 µM, OCI-C5x cells, with rucaparib 10 µM, 100% = cells with rucaparib alone
[23] = at 0.00122 µM, OCI-C5x cells, without rucaparib
[24] = at 0.00122 µM, OCI-P5x cells, with rucaparib 20 µM, 100% = cells with rucaparib alone
[25] = at 0.00122 µM, OCI-P5x cells, without rucaparib
[26] = at 0.00488 µM, OCI-C5x cells, with rucaparib 10 µM, 100% = cells with rucaparib alone
[27] = at 0.00488 µM, OCI-C5x cells, without rucaparib
[28] = at 0.00488 µM, OCI-P5x cells, with rucaparib 20 µM, 100% = cells with rucaparib alone
[29] = at 0.00488 µM, OCI-P5x cells, without rucaparib
[30] = at 0.0195 µM, OCI-C5x cells, with rucaparib 10 µM, 100% = cells with rucaparib alone
[31] = at 0.0195 µM, OCI-C5x cells, without rucaparib
[32] = at 0.0195 µM, OCI-P5x cells, with rucaparib 20 µM, 100% = cells with rucaparib alone
[33] = at 0.0195 µM, OCI-P5x cells, without rucaparib
[34] = at 0.0781 µM, OCI-C5x cells, with rucaparib 10 µM, 100% = cells with rucaparib alone
[35] = at 0.0781 µM, OCI-C5x cells, without rucaparib
[36] = at 0.0781 µM, OCI-P5x cells, with rucaparib 20 µM, 100% = cells with rucaparib alone
[37] = at 0.0781 µM, OCI-P5x cells, without rucaparib
[38] = at 0.313 µM, OCI-C5x cells, with rucaparib 10 µM, 100% = cells with rucaparib alone
[39] = at 0.313 µM, OCI-C5x cells, without rucaparib
[40] = at 0.313 µM, OCI-P5x cells, with rucaparib 20 µM, 100% = cells with rucaparib alone
[41] = at 0.313 µM, OCI-P5x cells, without rucaparib
[42] = at 1.25 µM, OCI-C5x cells, with rucaparib 10 µM, 100% = cells with rucaparib alone
[43] = at 1.25 µM, OCI-C5x cells, without rucaparib
[44] = at 1.25 µM, OCI-P5x cells, with rucaparib 20 µM, 100% = cells with rucaparib alone
[45] = at 1.25 µM, OCI-P5x cells, without rucaparib
[46] = at 5 µM, OCI-C5x cells, with rucaparib 10 µM, 100% = cells with rucaparib alone
[47] = at 5 µM, OCI-C5x cells, without rucaparib
[48] = at 5 µM, OCI-P5x cells, with rucaparib 20 µM, 100% = cells with rucaparib alone
[49] = at 5 µM, OCI-P5x cells, without rucaparib

SMILES: Oc1ccc(C2=Cc3ccc(O)cc3OC2)cc1
- AC50 [1]: 8.33 µM (active)
- AC50 [2]: 3.32 µM (active)
- outcome [3]: inactive

SMILES: Cc1noc(-c2ccc(CSCCC(=O)O)cc2)c1NC(=O)OC(C)c1ccccc1Cl (stereo not drawn)
- outcome [1]: inactive
- outcome [2]: inactive
- outcome [4]: inactive
- outcome [3]: inactive
- outcome [5]: inactive
- outcome [6]: inactive
- outcome [7]: inactive
- fold change [8, 12]: 0.888 (inactive)
- fold change [8, 13]: 1.07
- cell count [8, 14]: 6620
- cell count [8, 15]: 7460
- z-score [9, 16]: -0.439 (inactive)
- z-score [9, 17]: 0.718

SMILES: CCCS(=O)(=O)Nc1ccc(F)c(C(=O)c2c[nH]c3ncc(-c4ccc(Cl)cc4)cc23)c1F
- outcome [1]: inactive
- AC50 [2]: 14.8 µM (active)
- outcome [4]: inactive
- outcome [5]: inactive
- outcome [7]: inactive
- fold change [8, 12]: 0.763 (inactive)
- fold change [8, 13]: 1
- cell count [8, 14]: 5420
- cell count [8, 15]: 7100
- SSMD [10]: 2.8
- cell count [10]: 6960
- plate-normalised HSF1 focus index [10]: 1.15 (inactive)
- z-score [9, 16]: -0.461 (inactive)
- z-score [9, 17]: -0.424
- viability [11, 18]: 120% (inactive)
- viability [11, 19]: 96.8% (active)
- viability [11, 20]: 95.6% (active)
- viability [11, 21]: 93% (active)
- viability [11, 22]: 112% (inactive)
- viability [11, 23]: 111% (inactive)
- viability [11, 24]: 99.5% (active)
- viability [11, 25]: 96.2% (active)
- viability [11, 26]: 123% (inactive)
- viability [11, 27]: 106% (inactive)
- viability [11, 28]: 103% (inactive)
- viability [11, 29]: 99% (active)
- viability [11, 30]: 107% (inactive)
- viability [11, 31]: 107% (inactive)
- viability [11, 32]: 107% (inactive)
- viability [11, 33]: 102% (inactive)
- viability [11, 34]: 105% (inactive)
- viability [11, 35]: 107% (inactive)
- viability [11, 36]: 103% (inactive)
- viability [11, 37]: 104% (inactive)
- viability [11, 38]: 106% (inactive)
- viability [11, 39]: 107% (inactive)
- viability [11, 40]: 93.7% (active)
- viability [11, 41]: 105% (inactive)
- viability [11, 42]: 49.6% (active)
- viability [11, 43]: 35% (active)
- viability [11, 44]: 45.5% (active)
- viability [11, 45]: 10.7% (active)
- viability [11, 46]: 97.9% (active)
- viability [11, 47]: 105% (inactive)
- viability [11, 48]: 49.3% (active)
- viability [11, 49]: 16.3% (active)

SMILES: Fc1cc(-c2cccc3ncc(-c4cnn(C5CCNCC5)c4)nc23)cc(F)c1CN1CCOCC1
- AC50 [1]: 20.9 µM (active)
- AC50 [2]: 18.7 µM (active)
- AC50 [4]: 11.8 µM (active)
- AC50 [3]: 9.34 µM (active)
- AC50 [5]: 23.5 µM (active)
- AC50 [6]: 13.2 µM (active)
- IC50 [7]: 23.5 µM (active)
- fold change [8, 12]: 0.713 (inactive)
- fold change [8, 13]: 0.777
- cell count [8, 14]: 5860
- cell count [8, 15]: 8220
- SSMD [10]: -6.26
- cell count [10]: 6160
- plate-normalised HSF1 focus index [10]: 0.613 (inactive)
- z-score [9, 16]: -0.567 (inactive)
- z-score [9, 17]: -0.329
- viability [11, 18]: 105% (inactive)
- viability [11, 19]: 114% (inactive)
- viability [11, 20]: 77.7% (active)
- viability [11, 21]: 90.5% (active)
- viability [11, 22]: 116% (inactive)
- viability [11, 23]: 118% (inactive)
- viability [11, 24]: 18.8% (active)
- viability [11, 25]: 18.7% (active)
- viability [11, 26]: 112% (inactive)
- viability [11, 27]: 114% (inactive)
- viability [11, 28]: 89.3% (active)
- viability [11, 29]: 99.1% (active)
- viability [11, 30]: 110% (inactive)
- viability [11, 31]: 112% (inactive)
- viability [11, 32]: 88.8% (active)
- viability [11, 33]: 91.6% (active)
- viability [11, 34]: 99.8% (active)
- viability [11, 35]: 115% (inactive)
- viability [11, 36]: 80.3% (active)
- viability [11, 37]: 96% (active)
- viability [11, 38]: 114% (inactive)
- viability [11, 39]: 120% (inactive)
- viability [11, 40]: 80.6% (active)
- viability [11, 41]: 89.7% (active)
- viability [11, 42]: 124% (inactive)
- viability [11, 43]: 115% (inactive)
- viability [11, 44]: 68.6% (active)
- viability [11, 45]: 80.5% (active)
- viability [11, 46]: 29.6% (active)
- viability [11, 47]: 15.6% (active)
- viability [11, 48]: 17.1% (active)
- viability [11, 49]: 20.9% (active)

SMILES: CO[C@H]1C[C@@H]2CC[C@@H](C)[C@@](O)(O2)C(=O)C(=O)N2CCCC[C@H]2C(=O)O[C@H]([C@@H](C)C[C@@H]2CC[C@@H](O)[C@H](OC)C2)CC(=O)[C@H](C)/C=C(\C)[C@@H](O)[C@@H](OC)C(=O)[C@H](C)C[C@H](C)/C=C/C=C/C=C/1C
- AC50 [1]: 20.9 µM (active)
- AC50 [2]: 20.9 µM (active)
- AC50 [3]: 16.6 µM (active)
- AC50 [6]: 23.5 µM (active)
- fold change [8, 12]: 0.999 (inactive)
- fold change [8, 13]: 1.23
- cell count [8, 14]: 3690
- cell count [8, 15]: 3700

SMILES: Cc1cc(Nc2cc(NC(=O)c3c(Cl)cccc3Cl)ccn2)nc(N)n1
- AC50 [1]: 18.7 µM (active)
- AC50 [2]: 18.7 µM (active)
- AC50 [4]: 8.33 µM (active)
- AC50 [3]: 9.34 µM (active)
- AC50 [6]: 9.34 µM (active)
- IC50 [7]: 18.6 µM (active)

SMILES: CC(C)C[C@H](NC(=O)c1cc2ccccc2s1)C(=O)N1CCN(C(=O)[C@H](CO)NS(=O)(=O)c2ccc(Cl)cc2Cl)CC1
- outcome [1]: inactive
- AC50 [2]: 20.9 µM (active)
- AC50 [3]: 20.9 µM (active)
- AC50 [5]: 23.5 µM (active)

SMILES: Nc1nc(OCc2ccccc2)c2[nH]cnc2n1
- outcome [1]: inactive
- outcome [2]: inactive
- outcome [3]: inactive
- outcome [5]: inactive
- outcome [6]: inactive
- outcome [7]: inactive
- fold change [8, 12]: 0.895 (inactive)
- fold change [8, 13]: 1.25
- cell count [8, 14]: 8910
- cell count [8, 15]: 9960
